# High-throughput results (PubChem BioAssay)
# Compounds with a hit are over-represented: about 2.4% of the library has one in this group of screens.
# M18AAP inhibitor = blocks P. falciparum M18 aspartyl aminopeptidase. AID 1822. recombinant PfM18AAP, H-Glu-NHMec fluorogenic cleavage. 1.2% of 290,000 active. inhibition, % at 7.35 µM;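 active = inhibition above the campaign mean inhibition over all tested compounds plus 3 SD, cut at about 28% in these data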
# PABP FP inh = blocks human PABP binding to poly(A) RNA. fluorescence polarization. inhibition, % at 35 µM. 1% of 290,000 active;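 also: calls also rest on retests at 20 µM and on dose response follow-up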
# eIF4H inh = inhibitors of RNA binding by human eIF4H. 0.94% of 290,000 active. AID 2012. inhibition, % at 35 µM. eIF4H fluorescence polarization binding assay;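 also: calls also rest on retests at 20 µM and on dose response follow-up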
# eIF4E-4G inh = blocks eIF4E binding to eIF4G | inhibition, % at 21.7 µM | TR-FRET eIF4E-eIF4GI(517-606) binding, 2 h | AID 782 | P63073+Q04637 | 0.37% of 220,000 active;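 active = inhibition above about 30%, limit read from the data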
# Target sequence (P63073 whole entry, looked up): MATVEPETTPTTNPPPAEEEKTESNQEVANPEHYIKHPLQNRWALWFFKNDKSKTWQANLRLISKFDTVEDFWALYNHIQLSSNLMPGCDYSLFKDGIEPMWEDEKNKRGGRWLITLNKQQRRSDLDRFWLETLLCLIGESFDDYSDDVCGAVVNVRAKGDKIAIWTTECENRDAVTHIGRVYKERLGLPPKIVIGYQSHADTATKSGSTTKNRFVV
# Target sequence (Q04637 whole entry, looked up): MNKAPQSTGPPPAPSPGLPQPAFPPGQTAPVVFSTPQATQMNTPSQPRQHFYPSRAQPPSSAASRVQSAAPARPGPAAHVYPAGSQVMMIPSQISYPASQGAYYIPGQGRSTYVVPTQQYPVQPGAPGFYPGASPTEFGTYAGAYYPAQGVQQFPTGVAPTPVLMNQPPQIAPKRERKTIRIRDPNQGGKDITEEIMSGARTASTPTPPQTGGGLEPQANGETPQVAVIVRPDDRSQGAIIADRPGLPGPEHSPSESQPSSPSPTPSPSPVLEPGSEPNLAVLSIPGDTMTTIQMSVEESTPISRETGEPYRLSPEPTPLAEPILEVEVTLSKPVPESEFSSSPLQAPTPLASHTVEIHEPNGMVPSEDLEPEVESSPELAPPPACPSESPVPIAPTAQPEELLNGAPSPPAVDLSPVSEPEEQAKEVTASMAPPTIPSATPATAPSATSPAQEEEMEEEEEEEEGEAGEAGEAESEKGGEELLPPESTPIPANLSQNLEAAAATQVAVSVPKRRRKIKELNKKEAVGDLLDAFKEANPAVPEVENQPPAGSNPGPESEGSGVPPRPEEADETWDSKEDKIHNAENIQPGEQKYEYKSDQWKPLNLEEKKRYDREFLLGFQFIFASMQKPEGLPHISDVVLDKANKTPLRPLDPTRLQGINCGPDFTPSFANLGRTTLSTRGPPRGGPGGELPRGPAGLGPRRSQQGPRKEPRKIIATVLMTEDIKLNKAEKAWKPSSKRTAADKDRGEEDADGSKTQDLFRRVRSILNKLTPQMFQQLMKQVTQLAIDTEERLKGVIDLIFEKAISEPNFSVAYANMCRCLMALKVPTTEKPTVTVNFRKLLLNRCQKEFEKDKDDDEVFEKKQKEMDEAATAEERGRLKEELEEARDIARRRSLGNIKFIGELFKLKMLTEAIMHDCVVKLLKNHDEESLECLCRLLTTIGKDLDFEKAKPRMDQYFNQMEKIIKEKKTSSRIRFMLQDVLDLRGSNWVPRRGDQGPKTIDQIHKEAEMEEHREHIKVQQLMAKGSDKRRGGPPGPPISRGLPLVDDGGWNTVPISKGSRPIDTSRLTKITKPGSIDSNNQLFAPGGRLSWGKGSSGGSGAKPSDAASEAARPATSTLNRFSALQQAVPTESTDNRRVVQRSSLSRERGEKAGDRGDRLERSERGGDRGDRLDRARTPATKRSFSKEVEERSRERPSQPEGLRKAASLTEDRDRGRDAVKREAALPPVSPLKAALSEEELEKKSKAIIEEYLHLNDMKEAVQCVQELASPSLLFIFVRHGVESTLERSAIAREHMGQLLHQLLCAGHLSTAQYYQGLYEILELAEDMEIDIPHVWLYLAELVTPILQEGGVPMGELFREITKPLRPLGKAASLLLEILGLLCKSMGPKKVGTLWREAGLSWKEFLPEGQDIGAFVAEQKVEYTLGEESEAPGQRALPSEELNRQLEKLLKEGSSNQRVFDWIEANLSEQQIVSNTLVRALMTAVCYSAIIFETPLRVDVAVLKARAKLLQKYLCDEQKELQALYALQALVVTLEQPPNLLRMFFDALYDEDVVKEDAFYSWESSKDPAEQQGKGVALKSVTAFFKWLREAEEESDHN
# PABP1 MLLE inh = inhibitors of microRNA-mediated deadenylation, human PABP1 MLLE binding; P11940; GST-MLLE / FITC-PAM2 fluorescence polarization; inhibition, % at 20 µM; 0.36% of 360,000 active; AID 588489; in the data active = inhibition above about 35%, passing the limit was not always enough
# PERK inh = human PERK inhibition, primary cell-based screen | Q9NZJ5 | CHO PERK-DD fusion, SEAP luminescence translation reporter | inhibition, % at 5.6 µM | 0.17% of 220,000 active | AID 1416;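 active = inhibition above the mean inhibition of all tested compounds plus 3 SD, set separately per screening campaign, cut at about 2.9% in these data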;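 also: PERK kinase domain activated by AP20187 dimerizer at 100 nM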
# Numbers stand for hits; 0 = inactive; ? = inconclusive; - = not tested or not shown; + = active, no number; [ ] = another dose, or the depositor's remark. Unless noted, no rule for the calls is given here.
SMILES,M18AAP inhibitor,PABP FP inh,eIF4H inh,eIF4E-4G inh,PABP1 MLLE inh,PERK inh
CCC(=O)NC(=S)NNC(=O)c1ccccc1[N+](=O)[O-],0,+,?,0,0,0
CCCCC1=CC2=C(c3ccco3)C(=O)C(C)(OC(=O)c3ccc(OC)cc3)C(=O)C2=CN1Cc1ccccc1 (stereo unspecified),-,39.8,0,0,0,-
Cc1ccc(Cn2c(C(C)Nc3nc(-c4ccc(C)cc4)cs3)nc3cc(Cl)c(Cl)cc32)cc1 (stereo unspecified),0,0,85,-,0,-
Cc1ccc(/C=c2\sc3n(c2=O)CN(c2ccc(Br)cc2)CN=3)o1,29,0,0,0,0,0
O=C(N/N=C/c1ccncc1)c1cccc(S(=O)(=O)Nc2ccc(Cl)cc2)c1,33,0,70,92,0,0
CC(Nc1cc(N2CCN(S(C)(=O)=O)CC2)ccc1[N+](=O)[O-])c1ccccc1 (stereo unspecified),0,0,0,0,0,0
O=C(NCC(c1ccco1)N1CCN(c2ccccc2)CC1)C(=O)NC1CC1 (stereo unspecified),-,-,-,-,0,-
FC(F)(F)c1cccc(NC(=S)NCc2ccccn2)c1,0,0,0,0,0,0
Cc1sc2ncn(CC(=O)N3CCN(c4ccccc4)CC3)c(=O)c2c1S(=O)(=O)N1CCOCC1,0,0,0,-,0,-
Cc1sc2ccc3sccc3c2[n+]1C,30,54,0,0,0,0
O=C(O)c1ccccc1-c1ccc(/C=C/c2cc(C(F)(F)F)[nH]c(=O)n2)o1,0,0,?,0,0,0
CCOC(=O)c1c(C)[nH]c(C(=O)OCC(=O)Nc2cccnc2Cl)c1C,-,-,-,-,0,-
O=C(CCCN1C(=O)c2ccccc2C1=O)N1CCN(c2ccccn2)CC1,0,0,0,0,0,0
O=C(O)CCCCCN1C(=O)/C(=C\c2ccc(-c3ccc(Cl)cc3)o2)SC1=S,0,36,54,0,0,0
COC(=O)N/N=C/c1cn(Cc2c(Cl)cccc2Cl)c2ccccc12,0,0,0,0,0,0
CC1CCCCC1NC(=O)CN1C(=O)c2cccc(N)c2C1=O (stereo unspecified),0,+,106,0,50,0
O=C1c2ccccc2-c2onc3c(Oc4ccccc4)cc(O)c1c23,0,83,85,0,-,0
CCOc1ccccc1NC(=O)C1CCN(S(=O)(=O)c2cccc3cccnc23)CC1,-,0,0,57[fluorescence artefact?],0,-
COc1ccc(Cl)cc1NC(=O)NC(C)C,0,0,0,0,0,0
Cc1sc2c3ccsc3ccc2[n+]1C,30,0,0,0,0,0
CC(CCc1ccccc1)NC(=O)CCC1CCCC1 (stereo unspecified),-,-,-,-,0,-
CC(=O)Nc1ccc(NC(=O)c2c(-c3ccccc3Cl)noc2C)cc1,0,0,0,-,0,-
CC(C)(C)NC(=S)NNC(=O)[C@H]1C[C@@H]1c1ccccc1,0,0,0,0,0,0
O=C(O/N=C\c1ccc(N2CCCCC2)c([N+](=O)[O-])c1)c1ccc(Cl)cc1Cl,0,0,0,0,0,3.0
COc1cccc(CCc2nnc(CCC(=O)NC(C)c3c(C)nn(C)c3C)o2)c1 (stereo unspecified),0,0,0,0,0,0
SMILES,M18AAP inhibitor,PABP FP inh,eIF4H inh,eIF4E-4G inh,PABP1 MLLE inh,PERK inh
COc1cc(OC)cc(C(=O)NNc2nc3cc4c(cc3s2)OCO4)c1,31,0,0,0,0,0
Cc1ccc(/C=C2\SC(=S)N(CCC(=O)N3CCOCC3)C2=O)cc1,0,0,0,-,0,-
O=C(Nc1ccccc1OC(F)F)c1cc2c(s1)CCC2,0,0,83.7,0,0,0
CC(C)CNC(=S)NNC(=O)CC(C)O (stereo unspecified),35,0,0,0,0,0
COc1ccc(Cc2nc3ccc(C(=O)NCCc4ccncc4)cc3o2)cc1OC,0,0,0,-,0,-
c1ccc(C2CC(c3cccs3)Nc3nnnn32)cc1 (stereo unspecified),0,0,0,0,0,0
O=C1C2CC=C(Cl)CC2C(=O)N1CN(Cc1ccco1)CN1C(=O)C2CC=C(Cl)CC2C1=O (stereo unspecified),0,54.0,65.8,0,0,0
C[C@@H]1CCC2[C@](C)(CO)[C@@H](O)CC[C@]2(C)[C@@]12CC[C@@](CO)(CC(=O)O)O2 (stereo partly specified),0,0,0,-,53.1,-
CC(C)C(OC(=O)c1cccs1)C(=O)NCc1ccc2c(c1)OCO2 (stereo unspecified),0,0,0,0,0,0
O=C(NC(=S)Nc1ccc([N+](=O)[O-])cc1O)C1CCCCC1,0,0,0,-,0,-
CCn1c(SCC(=O)Nc2ccc(C(C)=O)cc2)nc2nc3c(cc2c1=O)CCCC3,0,0,0,51,0,0
O=C1CC(c2ccco2)CC(O)=C1C=NCC1NCCc2ccccc21 (stereo unspecified),29,?,?,0,0,0
N#CC(=C=[N-])c1nc2ccccc2nc1-[n+]1cccc(NC(=O)c2cccs2)c1,0,54,54,0,0,0
O=C(Nc1ccc(F)cc1F)Nc1ccc(F)cc1F,0,0,0,0,0,0
COc1cc(-c2c(C(C)=O)c(C)nc3c2C(=O)c2ccccc2-3)cc(OC)c1OC,0,0,0,-,0,-
Cc1ccc(-c2nnc(SCC(=O)Nc3sc(C)c(C)c3C#N)n2C)cc1,0,0,0,0,0,0
CCOC(=O)/C(C#N)=C/c1c(Oc2cccc(C)c2)nc2c(C)cccn2c1=O,0,0,0,0,0,0
O=C1C(=O)N(CCCn2ccnc2)C(c2cccnc2)/C1=C(/O)c1ccccc1 (stereo unspecified),0,-,-,-,-,0
CCC1=NN2C(=N)/C(=C\c3ccc(SCc4ccco4)o3)C(=O)N=C2S1,29.5,?,?,0,0,0
CCOC(=O)c1cc(CC)sc1/N=C/C1=C(O)CCCC1=O,0,+,0,0,0,0
O=C(Oc1cccc2c(O)cccc12)c1ccccc1Cl,-,-,-,-,0,-
O=c1c2ccccc2c(C=Nc2ccc(O)cc2)c(O)n1Cc1ccccc1,0,0,0,34,0,0
CCCCNC(=S)N(C)/N=C/c1c(C)[nH]c2ccccc12,0,0,50,0,0,0
COc1ccccc1/C=C/C(=O)c1ccccc1,0,0,0,0,0,0
Cc1ccc(C(=O)c2coc3ccc(O)c(Cl)c23)cc1,0,0,0,-,0,0
CCNS(=O)(=O)c1ccc(CCC(=O)N2CCN(c3ccccc3F)CC2)cc1,0,0,0,-,0,-
O=C(COc1ccc(Cl)cc1)NNC(=O)CSc1nncs1,29,0,0,0,0,0
